Out of some 5,500 compounds screened, about 2,000 (36%) were called active. Another 18% or so got no clear call; they are omitted. Rule as the data show it: active = normalized growth mostly below about 0.91 (no sharp cut-off); inconclusive = no clear call, values can overlap the other calls; inactive = mostly above about 0.92. The list shows a part of the results.
Assay: chemical genetic growth profiling, strain panel (AID 1159580);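 also: tested at 20 µM; growth read once vehicle control cultures reached saturation at 30 °C; 1 = growth at the plate median or of vehicle wells; lower values mean less growth of the strain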
Details: growth OD

Measured: normalized growth

Cn1nnnc1SCC1=C(C(=O)O)N2C(=O)C(NC(=O)C(OC=O)c3ccccc3)C2SC1 (stereo unspecified)
inactive: S. cerevisiae deletion strains, locus YJR075W, strain HOC1, stronger effect = lower value 1.01 | S. cerevisiae deletion strains, locus YKL009W, strain mrt4, stronger effect = lower value 1.02 | S. cerevisiae deletion strains, locus YKL068W, stronger effect = lower value 1.01 | S. cerevisiae deletion strains, locus YKL085W, strain MDH1 (second series), stronger effect = lower value 1 | S. cerevisiae deletion strains, locus YKL085W, strain MDH1, stronger effect = lower value 1 | S. cerevisiae deletion strains, locus YKL160W, strain elf1, stronger effect = lower value 1.01 | S. cerevisiae deletion strains, locus YKL190W, strain CNB1, stronger effect = lower value 1 | S. cerevisiae deletion strains, locus YKR001C, strain vps1, stronger effect = lower value 1.02 | S. cerevisiae deletion strains, locus YKR026C, strain gcn3, stronger effect = lower value 0.989 | S. cerevisiae deletion strains, locus YKR091W, strain srl3, stronger effect = lower value 0.995 | S. cerevisiae deletion strains, locus YLL001W, strain dnm1, stronger effect = lower value 1 | S. cerevisiae deletion strains, locus YLL026W, stronger effect = lower value 0.997 | S. cerevisiae deletion strains, locus YLL041C, strain sdh2, stronger effect = lower value 1 | S. cerevisiae deletion strains, locus YLR027C, strain aat2, stronger effect = lower value 0.992 | S. cerevisiae deletion strains, locus YLR039C, strain RIC1, stronger effect = lower value 1 | S. cerevisiae deletion strains, locus YLR058C, strain SHM2, stronger effect = lower value 1 | S. cerevisiae deletion strains, locus YLR102C, strain apc9, stronger effect = lower value 1.02 | S. cerevisiae deletion strains, locus YLR113W, strain HOG1, stronger effect = lower value 0.941 | S. cerevisiae deletion strains, locus YLR221C, strain rsa3, stronger effect = lower value 0.987 | S. cerevisiae deletion strains, locus YLR258W, strain gsy2, stronger effect = lower value 0.998 | S. cerevisiae deletion strains, locus YLR262C, strain YPT6 (second series), stronger effect = lower value 1.02 | S. cerevisiae deletion strains, locus YLR262C, strain YPT6, stronger effect = lower value 1.04 | S. cerevisiae deletion strains, locus YLR268W, strain sec22, stronger effect = lower value 1.01 | S. cerevisiae deletion strains, locus YLR320W, strain mms22, stronger effect = lower value 0.993 | S. cerevisiae deletion strains, locus YLR330W, strain CHS5, stronger effect = lower value 1 | S. cerevisiae deletion strains, locus YLR342W, strain FKS1 (second series), stronger effect = lower value 0.999 | S. cerevisiae deletion strains, locus YLR342W, strain FKS1, stronger effect = lower value 0.992 | S. cerevisiae deletion strains, locus YLR357W, strain rsc2, stronger effect = lower value 0.94 | S. cerevisiae deletion strains, locus YLR370C, strain arc18, stronger effect = lower value 0.989 | S. cerevisiae deletion strains, locus YLR371W, strain rom2, stronger effect = lower value 1.02 | S. cerevisiae deletion strains, locus YLR384C, strain iki3, stronger effect = lower value 0.991 | S. cerevisiae deletion strains, locus YLR418C, strain cdc73, stronger effect = lower value 1.04 | S. cerevisiae deletion strains, locus YML016C, strain PPZ1, stronger effect = lower value 1.01 | S. cerevisiae deletion strains, locus YML032C, strain rad52, stronger effect = lower value 1.04 | S. cerevisiae deletion strains, locus YML120C, strain ndi1, stronger effect = lower value 1.02 | S. cerevisiae deletion strains, locus YML124C, strain tub3, stronger effect = lower value 1.02 | S. cerevisiae deletion strains, locus YMR058W, strain fet3, stronger effect = lower value 0.998 | S. cerevisiae deletion strains, locus YMR078C, strain ctf18, stronger effect = lower value 1.02 | S. cerevisiae deletion strains, locus YMR125W, strain sto1, stronger effect = lower value 0.989 | S. cerevisiae deletion strains, locus YMR129W, stronger effect = lower value 1 | S. cerevisiae deletion strains, locus YMR205C, strain PFK2, stronger effect = lower value 1.02 | S. cerevisiae deletion strains, locus YMR223W, strain ubp8, stronger effect = lower value 1.02 | S. cerevisiae deletion strains, locus YMR231W, strain pep5, stronger effect = lower value 0.998 | S. cerevisiae deletion strains, locus YMR263W, strain SAP30, stronger effect = lower value 0.999 | S. cerevisiae deletion strains, locus YMR307W, strain GAS1, stronger effect = lower value 1.07 | S. cerevisiae deletion strains, locus YNL067W, strain RPL9B, stronger effect = lower value 1 | S. cerevisiae deletion strains, locus YNL071W, strain lat1, stronger effect = lower value 1 | S. cerevisiae deletion strains, locus YNL128W, strain TEP1, stronger effect = lower value 1.02 | S. cerevisiae deletion strains, locus YNL153C, strain GIM3, stronger effect = lower value 0.997 | S. cerevisiae deletion strains, locus YNL183C, strain NPR1, stronger effect = lower value 0.934 | S. cerevisiae deletion strains, locus YNL209W, strain ssb2, stronger effect = lower value 1 | S. cerevisiae deletion strains, locus YNL233W, strain BNI4, stronger effect = lower value 0.993 | S. cerevisiae deletion strains, locus YNL248C, strain rpa49, stronger effect = lower value 0.986 | S. cerevisiae deletion strains, locus YNL250W, strain rad50, stronger effect = lower value 1.02 | S. cerevisiae deletion strains, locus YNL271C, strain bni1, stronger effect = lower value 1.04 | S. cerevisiae deletion strains, locus YNL298W, strain CLA4, stronger effect = lower value 1.05 | S. cerevisiae deletion strains, locus YNL307C, strain MCK1, stronger effect = lower value 1.03 | S. cerevisiae deletion strains, locus YNL322C, strain KRE1 (second series), stronger effect = lower value 1 | S. cerevisiae deletion strains, locus YNR049C, strain mso1, stronger effect = lower value 0.988 | S. cerevisiae deletion strains, locus YNR052C, strain pop2, stronger effect = lower value 1.03 | S. cerevisiae deletion strains, locus YOL006C, strain TOP1, stronger effect = lower value 1.02 | S. cerevisiae deletion strains, locus YOL012C, strain htz1 0.769 | S. cerevisiae deletion strains, locus YOL147C, strain pex11, stronger effect = lower value 1.02 | S. cerevisiae deletion strains, locus YOR001W, strain rrp6, stronger effect = lower value 0.973 | S. cerevisiae deletion strains, locus YOR061W, strain CKA2, stronger effect = lower value 1.01 | S. cerevisiae deletion strains, locus YOR069W, strain VPS5, stronger effect = lower value 0.993 | S. cerevisiae deletion strains, locus YOR070C, strain gyp1, stronger effect = lower value 0.985 | S. cerevisiae deletion strains, locus YOR080W, strain dia2, stronger effect = lower value 1 | S. cerevisiae deletion strains, locus YOR083W, strain WHI5, stronger effect = lower value 1.01 | S. cerevisiae deletion strains, locus YOR106W, strain vam3, stronger effect = lower value 1.02 | S. cerevisiae deletion strains, locus YOR136W, strain idh2, stronger effect = lower value 1.03 | S. cerevisiae deletion strains, locus YOR144C, strain elg1, stronger effect = lower value 1.01 | S. cerevisiae deletion strains, locus YOR184W, strain ser1, stronger effect = lower value 1.02 | S. cerevisiae deletion strains, locus YOR231W, strain MKK1, stronger effect = lower value 0.983 | S. cerevisiae deletion strains, locus YOR265W, strain rbl2, stronger effect = lower value 1.01 | S. cerevisiae deletion strains, locus YOR270C, strain vph1, stronger effect = lower value 1.01 | S. cerevisiae deletion strains, locus YOR290C, strain snf2, stronger effect = lower value 1.01 | S. cerevisiae deletion strains, locus YOR316C, strain cot1, stronger effect = lower value 1.02 | S. cerevisiae deletion strains, locus YPL051W, strain arl3, stronger effect = lower value 0.983 | S. cerevisiae deletion strains, locus YPL055C, strain LGE1, stronger effect = lower value 1.02 | S. cerevisiae deletion strains, locus YPL078C, strain atp4, stronger effect = lower value 1.01 | S. cerevisiae deletion strains, locus YPL106C, strain sse1, stronger effect = lower value 1.01 | S. cerevisiae deletion strains, locus YPL240C, strain hsp82, stronger effect = lower value 0.995 | S. cerevisiae deletion strains, locus YPL241C, strain CIN2, stronger effect = lower value 1 | S. cerevisiae deletion strains, locus YPL256C, strain CLN2, stronger effect = lower value 0.999 | S. cerevisiae deletion strains, locus YPR119W, strain clb2, stronger effect = lower value 1.02 | S. cerevisiae deletion strains, locus YPR141C, strain kar3, stronger effect = lower value 1.01 | S. cerevisiae deletion strains, locus YPR163C, strain tif3, stronger effect = lower value 1.04 | S. cerevisiae deletion strains, locus YPR167C, strain met16, stronger effect = lower value 1.02 | S. cerevisiae deletion strains, strain wtn01, stronger effect = lower value 1.01 | S. cerevisiae strains, strain wild type, stronger effect = lower value 1

From PubChem BioAssay AID1159580 (chemical genetic matrix, 2015)
